Screening data (PubChem BioAssay)
BoNT-F LC inh: BoNT F light chain protease inhibition | Multiplex microsphere protease cleavage assay, flow cytometry | AID 588497 | inhibition, % at 10 µM | 0.22% of 360,000 active; in the data active = inhibition above about 35%, passing the limit was not always enough; inconclusive = no clear call, values can overlap the other calls; note: plate controls were buffer without enzyme for full effect and enzyme alone for no effect
Bead autofluor: compound fluorescence in toxin protease inhibitor counterscreen; fluorescence intensity (test concentration not listed); compound autofluorescence counterscreen, microsphere flow cytometry; active compounds read high; 3.1% of 360,000 active; in the data active = fluorescence intensity above about 16000; inconclusive = no clear call, values can overlap the other calls
BoNT-A LC inh2: BoNT A light chain protease inhibition. multiplex microsphere protease substrate cleavage, flow cytometry. inhibition, % at 10 µM. 0.17% of 360,000 active; in the data active = inhibition above about 30%; inconclusive = no clear call, values can overlap the other calls; note: plate controls were buffer without enzyme for full effect and enzyme alone for no effect
Anthrax LF prot: blocks Bacillus anthracis lethal factor protease | 0.12% of 360,000 active | inhibition, % at 10 µM | multiplex microsphere protease cleavage assay, LF | P15917; in the data active = inhibition above about 30%; inconclusive = no clear call, values can overlap the other calls; note: plate controls were buffer without enzyme for full effect and enzyme alone for no effect
Target sequence (P15917 whole entry, looked up): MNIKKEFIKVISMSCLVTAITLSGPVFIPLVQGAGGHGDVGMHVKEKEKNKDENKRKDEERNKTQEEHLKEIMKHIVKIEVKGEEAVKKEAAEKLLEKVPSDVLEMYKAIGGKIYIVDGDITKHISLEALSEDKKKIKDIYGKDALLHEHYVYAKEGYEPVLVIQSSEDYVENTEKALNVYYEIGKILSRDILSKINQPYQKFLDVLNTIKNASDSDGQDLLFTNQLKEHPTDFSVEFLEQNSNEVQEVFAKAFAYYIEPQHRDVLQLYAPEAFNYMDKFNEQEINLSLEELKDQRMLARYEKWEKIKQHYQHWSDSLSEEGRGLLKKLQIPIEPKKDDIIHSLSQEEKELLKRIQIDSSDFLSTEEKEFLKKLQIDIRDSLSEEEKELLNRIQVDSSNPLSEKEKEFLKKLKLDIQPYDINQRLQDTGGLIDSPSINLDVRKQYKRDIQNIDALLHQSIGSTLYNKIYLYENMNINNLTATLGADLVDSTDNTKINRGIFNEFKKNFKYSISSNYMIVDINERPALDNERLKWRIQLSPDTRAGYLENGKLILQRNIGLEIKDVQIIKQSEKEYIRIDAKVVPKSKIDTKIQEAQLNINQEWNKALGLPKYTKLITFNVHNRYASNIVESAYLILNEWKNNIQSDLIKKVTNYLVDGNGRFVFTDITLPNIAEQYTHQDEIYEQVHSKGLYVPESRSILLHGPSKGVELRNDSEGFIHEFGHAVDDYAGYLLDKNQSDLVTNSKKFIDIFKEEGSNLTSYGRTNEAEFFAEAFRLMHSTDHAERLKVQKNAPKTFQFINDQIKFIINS
BoNT-A LC CP1: BoNT/A light chain protease inhibition; shares compounds with BoNT-F LC inh; multiplex microsphere protease assay, flow cytometry; inhibition, % at 10 µM; 3% of 720 active; AID 602139; in the data active = inhibition above about 32%
BoNTF LC inh 1: blocks botulinum neurotoxin F light chain protease | multiplex microsphere protease cleavage assay, flow cytometry | inhibition, % at 10 µM | shares compounds with BoNT-F LC inh | 720 tested, under 10 active
Anthrax LF CP1: inhibitors of Bacillus anthracis lethal factor protease. shares compounds with BoNT-F LC inh. multiplex microsphere protease cleavage assay, LF. inhibition, % at 10 µM. 720 tested, under 10 active
The depositor's hits bear a star; ? = inconclusive; / = no result shown. Most compounds without a hit are left out; they make up all but 3.5% or so of the library. Unless noted, the rule behind the calls is not given here.

SMILES | BoNT-F LC inh | Bead autofluor | BoNT-A LC inh2 | Anthrax LF prot | BoNT-A LC CP1 | BoNTF LC inh 1 | Anthrax LF CP1
Cc1[nH]nc2c1C(c1ccsc1)C1=C(CC(C)(C)CC1=O)N2 (stereo not drawn) | 5 | 3114 | 2 | -5 | / | / | /
CCC(C)[C@H](NC(=O)N1CCCCC1)C(=O)OC (stereo partly drawn) | ? | 4756 | 3 | 35* | -1 | 3 | -1
Cc1nc(=O)c(-c2ccccc2)c(C)n1-c1cccc(/C=C/C(=O)O)c1 | 11 | 2934 | -1 | 2 | / | / | /
COc1ccccc1CNC(=O)Cc1c[nH]c2ccccc12 | 36* | 2995 | 1 | -6 | -1 | -1 | 2
CCn1c(SCC(=O)Nc2ccc(C)cc2)nc(O)cc1=O | 42* | 3877 | 3 | 10 | 0 | 6 | 6
Cc1ccc(Cl)cc1N1CCN(C(=O)C(C)n2ncn3cccc3c2=O)CC1 (stereo not drawn) | 1 | 4112 | 0 | 1 | / | / | /
COC(=O)c1c(NC(=O)c2ccccc2[N+](=O)[O-])sc2c1CC(C)(C)NC2(C)C | 70* | 6297 | 8 | 34* | 0 | -2 | 5
COc1cc2c(cc1OC)C(C)N(S(=O)(=O)c1cccs1)CC2 (stereo not drawn) | -7 | 3519 | 6 | 32* | 1 | -2 | -1
C=CCNc1nc(C(=O)OCC(=O)c2ccc(Cl)cc2)cs1 | 0 | 6459 | 1 | 0 | / | / | /
CSCCC(NC(=O)c1ccccc1)C(=O)NC1CCCC1 (stereo not drawn) | -4 | 10885 | 0 | -3 | / | / | /
CCN(CC)CC(=O)Nc1sc(C)cc1C(=O)c1ccc(C)cc1 | ? | 4200 | -2 | -5 | / | / | /
Cc1ccc(-n2cc3c(-c4cccc(Br)c4)nnc(C)c3n2)cc1 | 63* | 38801* | ? | ? | 5 | 28 | 0
O=C(Nc1ccc2nc(-c3cccs3)c(-c3cccs3)nc2c1)NC1CC1 | 36* | 6638 | 83* | 54* | 50* | -1 | 31*
Cc1c(NC(=O)C(C)OC(=O)CCc2ccccc2)c(=O)n(-c2ccccc2)n1C (stereo not drawn) | -1 | 4025 | -1 | -2 | / | / | /
Cc1ccc2cccc(OCc3ccc(Br)cc3)c2n1 | 39* | 3567 | 0 | -6 | 0 | -8 | 4
CC(C)Oc1ccc(C(=O)CCN2CCOCC2)cc1 | -8 | 4370 | 1 | 0 | -1 | -6 | 0
Cc1oc(-c2ccc3c(c2)OCCO3)cc1C(=O)O | -1 | 9609 | 0 | 0 | / | / | /
COc1ccccc1Cn1c(C)nc2ccccc21 | 39* | 4417 | 1 | -12 | -1 | -2 | -1
Cc1ccc(-n2c(SCC(N)=O)nnc2-c2cnccn2)cc1 | ? | 3632 | -1 | 36* | 0 | 4 | 0
Cc1cn([C@H]2C[C@H](O)[C@@H](/C=C/C(=O)NCCC(c3ccccc3)c3ccccc3)O2)c(=O)[nH]c1=O | -2 | 4461 | -1 | 5 | / | / | /
Cc1cccc(NC(=O)CN2CCC(C(=O)c3ccc4c(c3)OCCO4)CC2)c1 | -8 | 3710 | 0 | 7 | / | / | /
COc1ccc(C(=O)NNC(=O)CSc2nnc(C3CC3)n2C)cc1 | -3 | 5467 | -2 | -1 | / | / | /
CCOC(=O)/C(=N\Nc1ccc(Cl)cc1)Sc1nnc(-c2ccc(OC)cc2)n1C | -7 | 2480 | 1 | 1 | / | / | /
N#Cc1c(NC(=O)CSc2ncn[nH]2)sc2c1CCCC2 | -8 | 3804 | 1 | -3 | / | / | /
O=C(Nc1ccc(O)cc1C(=O)O)c1ccc2c(c1)C(=O)N(Cc1ccco1)C2=O | 35* | 6881 | 5 | 0 | 0 | -3 | 1
SMILES | BoNT-F LC inh | Bead autofluor | BoNT-A LC inh2 | Anthrax LF prot | BoNT-A LC CP1 | BoNTF LC inh 1 | Anthrax LF CP1
CCOC(=O)c1sc2nc(-c3ccco3)c3c(c2c1N)CC(C)(C)OC3 | 7 | 10754 | 33* | 20 | 8 | 3 | 5
Cc1cc(C)c2cc3c(N)c(C(=O)N4CCOCC4)sc3nc2c1 | 4 | 2728 | 8 | 3 | 1 | 2 | -6
CC(=O)N1N=C(c2ccco2)CC1c1ccc(C)cc1 (stereo not drawn) | -11 | 2678 | 0 | -3 | / | / | /
Cc1cnc(C(=O)OCC(=O)c2ccc(Br)s2)cn1 | 5 | 5989 | 3 | -4 | / | / | /
COc1ccc(CCNC(=O)CCSCc2ccccc2F)cc1OC | 48* | 3605 | 3 | 5 | 0 | -4 | -4
O=C(Nc1ccc2nc3ccccc3nc2c1)c1ccccc1 | 26 | 2248 | 63* | 23 | 39* | 11 | 28
COc1ccc(-c2cnc3n2CCCCC3)cc1 | 42* | 3877 | 5 | 9 | -1 | -1 | 1
COc1ccc(C2CC(c3cccs3)=NN2c2nc(-c3ccccc3)cs2)cc1OC (stereo not drawn) | 2 | 4635 | 19 | 16 | 8 | -2 | 9
c1ccc(Cn2c(CN3CCCC3)nc3ccccc32)cc1 | 34 | 6747 | 3 | -2 | -1 | 0 | 2
CCOCCCNC(=O)Cn1nc(-c2ccccc2)ccc1=O | -4 | 5565 | -1 | -6 | / | / | /
CN1CCN(C(=O)c2ccc(COc3cc(Cl)ccc3Cl)o2)CC1 | 5 | 3270 | -1 | -4 | / | / | /
